In PubChem BioAssay AID1477 (National Center for Advancing Translational Sciences (NCATS), 2009):
Among all 230,000 compounds or so, fewer than 10 were called active. Not shown: some 3% with an inconclusive outcome. Calls follow the shape of the dose curve; as a rule, active = well fitted curve in the direction sought with a large enough effect; inconclusive = small, poorly fitted or top-dose-only effect, or effect the other way, or another doubt; inactive = no such curve, though single readings can be large or run the other way. A selection follows.

The compounds below were run against Runt-related transcription factor 1 (Homo sapiens) + Core-binding factor subunit beta (Homo sapiens) (UniProt Q01196+Q13951) (assay: qHTS Assay for Compounds Blocking the Interaction Between CBF-beta and RUNX1 for the Treatment of Acute Myeloid Leukemia). Conditions: AlphaScreen CBFb-His/RUNX1-biotin binding, biochemical; series mostly up to 59.8 µM.
Description: NIH Chemical Genomics Center [NCGC]
NIH Molecular Libraries Probe Production centers Network [MLPCN]
Assay Submitter (PI): Paul Liu
Core Binding Factor (CBF) abnormalities are associated with 20-25% of all acute myeloid leukemias (AML), of which 5-10% are further sub classified as acute myelomonocytic leukemia with eosinophilia, also known as M4Eo in the FAB classification scheme. This subtype of leukemia is usually associated with chromosome 16 inversion (p13:q22). Chromosome 16 inversion results in formation of the fusion oncogene CBFB-MYH11, which encodes the fusion protein CBF-beta-SMMHC.
It has been hypothesized that the interference of CBF-beta and RUNX1 binding could have therapeutic implications for patients with CBF mediated leukemias. We developed a CBF-beta and RUNX1 binding assay in AlphaScreenTM format and optimized it for high throughput screening to search for inhibitors. The goal of this project is to screen MLPCN's compound collection (MLSMR) for identifying the inhibitors of the interaction between CBF-beta and RUNX1 proteins as research probes. If these probes work well in the animal models, the ultimate goal of this project is to development a new drug treatment for this disease.
This assay can not be used to assess how apparent inhibitors interfere with protein binding, and whether inhibitors specifically bind to either protein. Disruption of this protein-protein interaction, through any mechanism, is the intended target activity.
NCGC Assay Protocol Summary:
Step, Parameter, Description
(1) Reagent, 3 uL CBFb-His/RUNX1-biotin mix incubated together for 20 minutes at room temperature (30 nM each)
(2) Compound or control, 23 nL compound stock solution
(3) Incubation, 15 minutes at Room temperature
(4) Reagent, 1 uL 50 ng each of beads (Nickel beads and streptavidin beads)
(5) Incubation, 90 minutes at Room temperature
(6) Detection, Excitation=365 nm Emission=440 nm, Envision reader in AlphaScreenTM mode
Keywords: MLSMR, MLPCN, NIH Roadmap, qHTS, NCGC, Core binding factor, CBF, CBF-beta, Acute myeloid leukemia
Also: % of control where 0% means no effect.

Runt-related transcription factor 1 (Homo sapiens) + Core-binding factor subunit beta (Homo sapiens), sequence (Q01196 whole entry, looked up): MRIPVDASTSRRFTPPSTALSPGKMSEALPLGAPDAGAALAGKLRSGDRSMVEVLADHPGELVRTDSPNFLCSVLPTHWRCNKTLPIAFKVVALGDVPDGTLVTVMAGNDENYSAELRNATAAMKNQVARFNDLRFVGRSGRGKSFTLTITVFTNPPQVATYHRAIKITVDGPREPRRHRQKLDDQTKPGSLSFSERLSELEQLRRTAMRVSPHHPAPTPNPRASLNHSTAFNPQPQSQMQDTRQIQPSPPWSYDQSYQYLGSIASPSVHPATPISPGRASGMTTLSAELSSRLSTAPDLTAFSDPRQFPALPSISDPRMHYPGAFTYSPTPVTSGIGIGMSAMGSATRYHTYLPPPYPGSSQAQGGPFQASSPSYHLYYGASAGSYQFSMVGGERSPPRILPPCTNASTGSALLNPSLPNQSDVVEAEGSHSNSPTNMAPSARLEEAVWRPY
Runt-related transcription factor 1 (Homo sapiens) + Core-binding factor subunit beta (Homo sapiens), sequence (Q13951 whole entry, looked up): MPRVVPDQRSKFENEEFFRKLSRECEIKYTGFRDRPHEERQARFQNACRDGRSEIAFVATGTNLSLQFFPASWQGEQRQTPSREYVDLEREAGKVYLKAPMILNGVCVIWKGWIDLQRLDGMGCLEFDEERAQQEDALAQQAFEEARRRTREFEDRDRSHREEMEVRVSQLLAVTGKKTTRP

activity, negative = inhibition, inactive:
CN(C)/C=C(/C(=O)c1ccc(F)cc1)S(=O)(=O)c1ccc(F)cc1
COc1ccc(C2c3[nH]c4ccccc4c3CCN2CCCn2cccn2)cc1C (stereo unspecified)
S=c1nc(C23CC4CC(CC(C4)C2)C3)nc2sccn12
Cc1ccc(-c2ccc(/C=C(\C#N)C(N)=S)o2)c([N+](=O)[O-])c1
Cc1cccc(N2CCN(C(=O)c3cccc(S(=O)(=O)N4CCc5ccccc5C4)c3)CC2C)c1 (stereo unspecified)
CCO[C@@H]1OC(C(=O)NC2CC2)=C[C@H](C)[C@H]1CCCO
CCC1(CC)C(=O)C2=C3C1[C@H](C(=O)OC)C=C(C(=O)OC)C[C@H]3[C@H]1C(=O)N(Cc3ccccc3)C(=O)[C@H]1[C@H]2C (stereo partly specified)
CC(=O)OCC(NC(=O)C(Cc1ccccc1)NC(=O)OC(C)(C)C)C1OC(n2ccc(=O)[nH]c2=O)C(OC(C)=O)C1OC(C)=O (stereo unspecified)
COc1cc(S(=O)(=O)N2CCOCC2)ccc1NC(=O)COc1ccc(N(C)S(=O)(=O)c2ccc(C)cc2)cc1
CNC(=O)/C(C#N)=C/c1c(F)cccc1Cl
CCCCNC(=O)CSc1nc2ccc(NC(=O)CSc3nnc(N)s3)cc2s1
CN(CC(=O)Nc1ccc(F)cc1)CC(=O)Nc1ccc(Cl)c(S(=O)(=O)N2CCOCC2)c1
NC(=O)c1ccc(NC(=O)COC(=O)c2c3c(nc4ccccc24)/C(=C\c2ccc4c(c2)OCO4)CCC3)cc1
COc1cc(OC)c2c(C)cc(=O)oc2c1C(CCN1CCCCC1)c1ccc(N(C)C)cc1 (stereo unspecified)
Cc1cc(C(=O)NCCc2ccc(Cl)cc2)n(-c2ccccc2)n1
Cc1ccc(CNC(=O)C2(C(F)(F)F)C/C(=C\Cc3ccccc3)CCCO2)o1 (stereo unspecified)
CCCN1CCC(=O)N(C(CSc2ccc(C)cc2)Cc2ccccc2)CC1 (stereo unspecified)
Cn1ncc(N2CCN(S(=O)(=O)c3ccc(Br)cc3)CC2)c(Cl)c1=O
CC1(C)OC(C(O)(c2ccccc2)c2ccccc2)C(C(O)(c2ccccc2)c2ccccc2)O1 (stereo unspecified) 6.37% [at 13.1 µM]
CCc1c(C)nc2c(-c3ccccc3)c(C)nn2c1Nc1ccc(NC(C)=O)cc1
Cn1ncc2c(NNC(=O)Cc3cccc4ccccc34)ncnc21
O=c1ccn([C@@H]2O[C@H](COP(=O)(O)OP(=O)(O)OP(=O)(O)O)[C@@H](O)[C@H]2O)c(=O)[nH]1
CCC/C(C)=N\Nc1nc2c(c(=O)n(C)c(=O)n2C)n1C
O=C1CN(Cc2ccccc2)S(=O)(=O)c2ccccc21
CCc1nnc(NC(=O)[C@@H](NC(=O)c2cccc(C)c2)C(C)C)s1
O=[N+]([O-])c1ccccc1S(=O)(=O)Nc1cccc2cccnc12
N#Cc1c(C(F)(F)F)cc(-c2cccs2)nc1N1CCCCC1
COc1ccc2nc(NC(=O)[C@@H]3CCCN3C(=O)c3cccs3)sc2c1
Cc1ccc(OCCCCN2CCCCC2)c(Br)c1
C[C@H]1Cc2c(-c3ccccc3)nc3c(c2CO1)CN(C(=O)C1CC1)CC3 -2.96% [at 13.1 µM]
COc1ccc(-c2nc3c(c4c2C[C@H](c2ccccc2)OC4)CN(S(=O)(=O)c2c(C)noc2C)CC3)c(C)c1 2.29% [at 13.1 µM]
CCOC(=O)C1=C(CSc2nnnn2C)N(C)C(=O)NC1c1ccccc1 (stereo unspecified)
COc1ccc(SC[C@H](Cc2ccccc2)N2CCN(CCc3ccccc3)CCC2=O)cc1
CON(C)S(=O)(=O)c1ccc2c(c1)NC(=O)C1CCCN21 (stereo unspecified)
O=C(NCCc1ccccn1)c1cccnc1Oc1ccc(Cl)cc1
COc1ccc(SCCN2CCN(CC(C)C)CCC2=O)cc1
Cc1ccccc1C(OCCN(C)C)C1CCCCC1 (stereo unspecified)
COC(=O)c1ccc(C(NC(=O)OCc2ccccc2)/C(F)=C/[C@@H](C)C(=O)O)cc1 (stereo partly specified)
C[C@@H]1O[C@@H](OC[C@H]2O[C@@H](Oc3cc(O)c4c(c3)O[C@H](c3ccc(O)c(O)c3)CC4=O)[C@H](O)[C@@H](O)[C@@H]2O)[C@H](O)[C@H](O)[C@H]1O
COc1ccc(NC(=O)CSc2ncnc3[nH]ncc23)cc1
COc1ccc(-c2nc3c(c4c2C[C@H](c2ccccc2)OC4)CN(C(=O)c2cccnc2)CC3)c(C)c1 2.51% [at 13.1 µM]
CC1CCN(C(=S)c2ccc(-c3ccc(Cl)cc3Cl)o2)CC1
O=C(/C=C/c1ccc(OCc2c(F)cccc2Cl)cc1)N1CCOCC1
OCCC(O)CO (stereo unspecified)
COc1ccc2cc(-c3[nH]ncc3CNCCn3nc(C)cc3C)ccc2c1
COC(=O)c1ccc([C@@H](O)[C@H](C)C(=O)CC(=O)OC(C)(C)C)cc1
O=C(Nc1cc(C(=O)Nc2ccc(S(=O)(=O)O)cc2)cc(C(=O)Nc2ccc(S(=O)(=O)O)cc2)c1)Nc1cc(C(=O)Nc2ccc(S(=O)(=O)O)cc2)cc(C(=O)Nc2ccc(S(=O)(=O)O)cc2)c1
Cc1ccccc1C(CC(=O)c1cccs1)C(C#N)C#N (stereo unspecified)
CC[C@H](C)[C@H](NC(=O)[C@@H](N)CCC(=O)O)C(=O)N[C@@H](CC(C)C)C(=O)N[C@@H](CC(=O)O)C(=O)N[C@H](C(=O)N1CCC[C@H]1C(=O)N[C@@H](CO)C(=O)N[C@H](C(=O)O)[C@@H](C)O)C(C)C
CCCCOc1ccc(C(=O)N/C(=C/C=C/c2ccccc2)C(=O)N2CCOCC2)cc1
CC(Oc1cccc(NC(=O)c2cccs2)c1)C(=O)c1ccccc1 (stereo unspecified)
Cc1cccc(Nc2nc3c(S(=O)(=O)c4ccccc4)nnn3c3ccccc23)c1C
CCO[C@@H]1OC(C(N)=O)=C[C@H](c2ccc(Br)cc2)[C@H]1CCCO
O=c1c(O)c(-c2ccc(O)cc2)oc2ccccc12
N=c1n(CCc2ccccc2)c2ccccc2n1Cc1ccccc1F
O=C1CCC(=O)N(O)CCCCCNC(=O)CCC(=O)N(O)CCCCCNC(=O)CCC(=O)N(O)CCCCCN1
